PubChem BioAssay (NCATS)
Unmarked numbers belong to inactive results. The rule behind the calls is not given here.
Potency is the fitted concentration of half-maximal effect.

The compounds below were run on HIV-1 nucleocapsid protein NCp7 (binding to TG oligonucleotide) (assay: HIV Nucleocapsid (AID 346;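 note: potency is for inhibitors that block NC binding and lower polarization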)). Settings: HIV-1 NC / fluorescein-TGTGTGTG probe, fluorescence polarization.
Summary of the method: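 Reagents dispensed (10 nM TG4xF, 100 nM HIV-1 NC), plates spun, compounds pin-transferred, then incubated 1 hr at room temperature before FP imaging. Buffer: Hepes pH 7.5, 250mM NaCl, 1uM ZnCl2, 100 uM TCEP, 5 mM 2-mercaptoethanol.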
Compound `COc1ccc(-c2nc3cnc(N4CCN(C)CC4)nc3n(Cc3cccc(OC)c3)c2=O)cc1` has a Potency of over 20 µM. `Cn1cccc1C(=O)N1CCC2(CCN(C(=O)Nc3ccccc3)CC2)CC1` showed a Potency of over 20 µM. `CN1CCN(c2cc(-c3ccccc3C(F)(F)F)ncn2)CC1` gave a Potency of over 20 µM. Compound `COCCn1c(=O)c(-c2ccc(OC)cc2)nc2cnc(Oc3ccccc3)nc21` has a Potency of over 20 µM. With `N#Cc1cccc(-c2cncnc2NCCc2cnc[nH]2)c1` the Potency was over 20 µM. In the case of `CN(Cc1ccco1)c1cc(-c2ccccc2Cl)ncn1`, the Potency is reported as over 20 µM. In the case of `COc1ccc(-n2c(=O)c(-c3ccc(F)cc3)nc3cnc(OC)nc32)cc1`, the Potency is reported as over 20 µM. `COc1ncc2nc(-c3cn(C)c4ccccc34)c(=O)n(CCC#N)c2n1` was tested, and the Potency was over 20 µM. In the case of `COCCNc1nc(-c2cccc(NS(C)(=O)=O)c2)nc2ccccc12`, the Potency is reported as over 20 µM. `COCCNc1nc(-c2ccc(N(C)C)cc2)nc2ccccc12` showed a Potency of over 20 µM. For `O=c1c(-c2cccs2)nc2cnc(N3CCOCC3)nc2n1-c1ccccc1`, the Potency was over 20 µM. Work on `CN1CCN(c2ncc3ncc(=O)n(Cc4cccs4)c3n2)CC1` yielded a Potency of over 20 µM. `COc1cccc(-c2cc(NCc3ccccc3OC)ncn2)c1` gave a Potency of over 20 µM. `COc1cccc(Nc2ncc3nc(CCc4ccccc4)c(=O)n(C)c3n2)c1` gave a Potency of over 4 µM. For `Cc1cccc(CNc2ncncc2-c2cccc(NS(C)(=O)=O)c2)c1`, the Potency was over 20 µM. `CC(=O)N1CCC2(CCCN(c3ccc(-c4ccccc4)cc3)C2)CC1` was tested, and the Potency was over 20 µM. `CCNc1ncc2nc(-c3ccccc3)c(=O)n(CCC#N)c2n1` gave a Potency of over 20 µM. In the case of `COc1ccc(Oc2ncc3ncc(=O)n(-c4ccc(OC)cc4)c3n2)cc1`, the Potency is reported as over 20 µM. `COc1ccccc1CCn1c(=O)c(C)nc2cncnc21` was tested, and the Potency was over 20 µM. Work on `CN(C)Cc1ccccc1-c1cncnc1Nc1ccccc1` yielded a Potency of over 20 µM. `Cc1cnc(CNc2ccnc(-c3ccccc3C)n2)cn1` was tested, and the Potency was over 20 µM. With `COc1cccc(Cn2c(=O)cnc3cnc(Oc4ccccc4)nc32)c1` the Potency was over 4 µM. `Cc1ccccc1-c1cncnc1N1CCNCC1` showed a Potency of over 20 µM. `COCC(=O)N1CCC2(CC1)CN(c1ccc(-c3ccccc3)cc1)C2` showed a Potency of over 20 µM. With `CNc1ncncc1-c1ccc(C(=O)N(C)C)cc1` the Potency was over 20 µM. Compound `Cc1cnc(CNc2cc(-c3c(C)noc3C)ncn2)cn1` has a Potency of over 20 µM. In the case of `Cc1noc(C)c1C(=O)N1CCC2(CCN(Cc3nccs3)CC2)CC1`, the Potency is reported as over 20 µM. In the case of `Fc1ccc(Nc2ccnc(-c3ccc4c(c3)OCO4)n2)cc1`, the Potency is reported as over 20 µM. With `CN(Cc1ccco1)c1ncncc1-c1cccnc1` the Potency was over 20 µM. Work on `COc1ccc(-c2nc3cnc(OC)nc3n(-c3ccc(OC)cc3)c2=O)cc1` yielded a Potency of over 20 µM. With `CS(=O)(=O)Nc1cccc(-c2ccc3ncnc(NCc4cccnc4)c3c2)c1` the Potency was over 20 µM. `COc1ccc(Oc2ncc3nc(CCc4ccccc4)c(=O)n(C[C@H]4CCCO4)c3n2)cc1` gave a Potency of over 20 µM. For `FC(F)(F)c1cc(CN2CCCC3(CCNCC3)C2)cc(C(F)(F)F)c1`, the Potency was over 20 µM. Work on `CS(=O)(=O)Nc1cccc(-c2nc(Nc3ccccc3)c3ccccc3n2)c1` yielded a Potency of over 20 µM. `COc1cccc(-c2cc(NCc3cccnc3)ncn2)c1` gave a Potency of over 20 µM. `CN1CCN(c2nc(-c3ccccc3C(F)(F)F)nc3ccccc23)CC1` showed a Potency of over 20 µM. With `CN(C)C(=O)c1ccc(-c2nc(NCc3cccnc3)c3ccccc3n2)cc1` the Potency was over 20 µM. With `O=C(c1cc(C(F)(F)F)cc(C(F)(F)F)c1)N1CCC2(CC1)CCN(c1ccccn1)CC2` the Potency was over 20 µM. `COc1ccc(NC(=O)N2CC3(CCN(C(=O)c4cc(C(F)(F)F)cc(C(F)(F)F)c4)CC3)C2)cc1` showed a Potency of over 20 µM. In the case of `COCCNc1ccnc(-c2ccccc2CN(C)C)n1`, the Potency is reported as over 20 µM.
